From PubChem BioAssay (Tox21)
Results filed as inconclusive are left out. Active and inactive are the calls of the source. Unless noted, calls follow the shape of the dose curve; as a rule, active = well fitted curve in the direction sought with a large enough effect in the repeat runs; inconclusive = weak or mixed curves; inactive = no such curve, though single readings can be large; an effect the other way counts as inactive or inconclusive.

What was measured:
[1] = biological target: Thyrotropin receptor (Homo sapiens) (UniProt P16473); experiment: qHTS assay to identify small molecule antagonists of the thyroid stimulating hormone receptor (TSHR) signaling pathway (AID 1259385; calls by dose curve; also: nearly all actives have a fitted effect of over 20% in size)
How it was run: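 Antagonist mode: compound-treated TSHR-expressing HEK293 cells were stimulated with 1.5 ng/mL TSH (final) in presence of Ro20-1724 for 30 min at RT. HTRF cAMP detection after 1 h; each compound tested at 15 concentrations, triplicate.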

[2] = qHTS assay to identify small molecule agonists of the estrogen receptor alpha (ER-alpha) signaling pathway in the presence of an antagonist - cell viability counter screen (AID 1259386);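 also: series mostly up to about 92 µM; cells exposed to compounds for 22 h at 37 °C before the viability read; nearly all actives have a fitted effect of over 30% in size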
How it was run: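 Cytotoxicity was measured in parallel with the ERE-luciferase agonist screen, in the same wells. The cells were VM7Luc4E2, which endogenously express ER-alpha, and treatment was with compounds plus 10.0nM ICI-182,780 for 22hr.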

[3] = biological target: Progesterone receptor (Homo sapiens) (UniProt P06401); experiment: qHTS assay to identify small molecule agonists of the progesterone receptor (PR) signaling pathway (AID 1346784; calls by dose curve; also: nearly all actives have a fitted effect of over 30% in size)
How it was run: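 Using charcoal-stripped serum (2%) to limit endogenous steroids, PR-UAS-bla HEK 293T cells received compounds for 16 hr at 37C after 6 hr plating; beta-lactamase FRET fluorescence was recorded following 2 hr substrate loading at room temperature.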

[4] = biological target: Progesterone receptor (Homo sapiens) (UniProt P06401); experiment: qHTS assay to identify small molecule antagonists of the progesterone receptor (PR) signaling pathway (AID 1346795; active = well fitted inhibition curve with a large enough effect in the signal ratio in the repeat runs, not every such curve was filed as active; the % refers to the signal ratio)
How it was run: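 Inhibition of R5020-induced (1 nM final) beta-lactamase reporter signal in PR-UAS-bla HEK293T cells was scored by FRET fluorescence after overnight (16 hr) compound treatment.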

[5] = qHTS assay to identify small molecule antagonists of the progesterone receptor (PR) signaling pathway - cell viability counter screen (AID 1346798); also: series mostly up to about 92 µM; nearly all actives have a fitted effect of over 50% in size
How it was run: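 ATP content as viability readout: CellTiter-Glo luminescence, 30 min room temperature, in PR-UAS-bla HEK293T cells after 16 hr compound/R5020 treatment at 37C and 5% CO2.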

[6] = qHTS assay to identify small molecule antagonists of the TGF-beta/Smad signaling pathway - cell viability counter screen (AID 1346824); also: nearly all actives have a fitted effect of over 50% in size
How it was run: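 Cytotoxicity counter-screen run in the same wells as the beta-lactamase Smad reporter read: CellTiter-Glo luminescence after 30 min at room temperature. HEK 293T SBE-bla cells had 5 hr compound exposure at 37 C with TGF-beta1 (0.25 ng/mL stock).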

[7] = qHTS assay to identify small molecule agonists of the TGF-beta/Smad signaling pathway - cell viability counter screen (AID 1346829); also: top concentration of the series differs between compounds; nearly all actives have a fitted effect of over 45% in size
How it was run: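 Luminescence from CellTiter-Glo, read after a 30 min room-temperature incubation, gives cell viability of SBE-bla HEK 293T cells treated 5 hr with compounds at 37 C.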

[8] = qHTS assay to identify small molecule agonists of the TGF-beta/Smad signaling pathway (AID 1346859; active = well fitted activation curve with a large enough effect in the signal ratio in the repeat runs, not every such curve was filed as active; the % refers to the signal ratio; also: series mostly up to about 77 µM)
How it was run: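 Stable Smad binding element-beta-lactamase HEK 293T cells; 5 hr compound exposure at 37 C under 5% CO2; 2 hr room-temperature substrate step; fluorescence excited at 405 nm, collected at 460 nm and 530 nm.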

[9] = biological target: Thyrotropin-releasing hormone receptor (Homo sapiens) (UniProt P34981); experiment: qHTS assay to identify small molecule antagonists of the thyrotropin-releasing hormone receptor (TRHR) signaling pathway (AID 1346877; active = well fitted inhibition curve with a large enough effect in the repeat runs, not every such curve was filed as active; also: series mostly up to about 51 µM)
How it was run: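 Antagonism is measured as suppression of the calcium response to 1 nM TRH in TRHR-HEK293 cells that have been dye-loaded for 2 h at 37 °C after overnight plating. Each compound is tested at 15 concentrations in triplicate.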

[10] = biological target: Thyrotropin-releasing hormone receptor (Homo sapiens) (UniProt P34981); experiment: qHTS assay to identify small molecule agonists of the thyrotropin-releasing hormone receptor (TRHR) signaling pathway (AID 1346891; calls by dose curve;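 also: HEK293 cells expressing TRHR with calcium dye readout; series mostly up to about 58 µM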)
How it was run: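 In 1536-format, 1500 TRHR-Hek293 cells per well grew 18 h, took up calcium dye for 2 h at 37 °C, received compound, and were read kinetically; 15-point titrations, triplicates.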

[11] = Human pregnane X receptor (PXR) small molecule agonists, qHTS cell viability counter screen (AID 1346977); also: nearly all actives have a fitted effect of over 50% in size
How it was run: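 Readout is CellTiter-Fluor fluorescence from PXR-Luc HepG2 cells. Plated cells rested 5hr, then were treated with compounds for 24hr at 37C and 5% CO2, with reagent present during the last hour.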

[12] = Caspase-3/7 induction in HepG2 cells by small molecules, qHTS assay (AID 1346978); also: nearly all actives have a fitted effect of over 15% in size
How it was run: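 Caspase-3/7 induction was measured by Caspase-Glo 3/7 luminescence (30 min, room temperature) after a 17 hr compound exposure of wild-type HepG2 cells seeded at 2,000 per well and pre-incubated 5 hr.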

[13] = Caspase-3/7 induction in CHO-K1 cells by small molecules, qHTS cell viability counter screen (AID 1346979); also: nearly all actives have a fitted effect of over 35% in size
How it was run: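 To flag cytotoxic compounds, treated CHO-K1 wild-type cells were given CellTiter-Fluor at 16hr and read fluorescently after 1hr at 37C; the caspase-3/7 luminescence was measured in these same wells.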

[14] = Caspase-3/7 induction in CHO-K1 cells by small molecules, qHTS assay (AID 1346980); also: nearly all actives have a fitted effect of over 15% in size
How it was run: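 Luminescent Caspase-Glo 3/7 read (30min, room temperature) quantified apoptosis induction. Cells were wild-type CHO-K1, treated with compound for 17hr at 37 C and 5% CO2.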

[15] = Caspase-3/7 induction in HepG2 cells by small molecules, qHTS cell viability counter screen (AID 1346981); also: series mostly up to about 92 µM; nearly all actives have a fitted effect of over 30% in size
How it was run: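 Cell viability is measured as a cytotoxicity counter screen alongside the Caspase-Glo 3/7 readout in identical wells. Wild-type HepG2 cells are treated with test compounds for 16 hr at 37 C before CellTiter-Fluor addition and a 1-hr incubation.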

[16] = biological target: Cytochrome P450 2D6 (Homo sapiens) (UniProt P10635); experiment: Cytochrome P450 Family 2 Subfamily D Member 6 (CYP2D6) small molecule antagonists: luciferase reporter qHTS assay (AID 1671196); also: series mostly up to about 120 µM; nearly all actives have a fitted effect of over 50% in size
How it was run: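 Enzyme and proluciferin substrate were first combined with test chemical for 10 min at room temperature. Adding NADPH regeneration solution started a 1 h reaction, stopped with luciferin detection reagent and read by luminescence 20 min later.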

[17] = qHTS assay to identify small molecule agonists of the progesterone receptor (PR) signaling pathway - cell viability counter screen (AID 1346799; calls by dose curve; also: nearly all actives have a fitted effect of over 45% in size)
How it was run: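 Cytotoxicity in PR-bla HEK293T cells: 16 h compound, 37C; CellTiter-Glo added post-FRET read; luminescence after 30 min RT.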

[18] = biological target: Nuclear receptor subfamily 1 group I member 2 (Homo sapiens) (UniProt O75469); experiment: Human pregnane X receptor (PXR) small molecule agonists, qHTS assay (AID 1346982); also: nearly all actives have a fitted effect of over 35% in size
How it was run: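 Cells: HepG2 stably carrying PXR-Luc. Medium held 5% charcoal-stripped FBS. Compounds in DMSO added after 5 hr plating, incubated 24 hr, then luminescence quantified with ONE-Glo.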

[19] = biological target: Nuclear receptor subfamily 1 group I member 2 (Rattus norvegicus) (UniProt Q9R1A7); experiment: Rat pregnane X receptor (rPXR) activation by small molecules, qHTS assay (AID 1346983); details: rPXR luciferase reporter cells, One-Glo luminescence, 24 h; max activation: stronger effect = higher value; also: nearly all actives have a fitted effect of over 20% in size
How it was run: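 Luminescent readout (One-Glo luciferase, 30 min room temperature) followed 24 hr compound treatment at 37 C of rPXR cells plated 2,000 per well and preincubated 5hr; qHTS format with compounds delivered in DMSO.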

[20] = biological target: Nuclear receptor subfamily 1 group I member 2 (Homo sapiens) (UniProt O75469); experiment: Human pregnane X receptor (PXR) activation by small molecules, qHTS assay (AID 1346985); also: nearly all actives have a fitted effect of over 40% in size
How it was run: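 DPX-2 cells (HepG2 co-transfected with a PXR response element and a CYP3A4-promoter luciferase construct) were seeded at 2,000 per well, rested 5 hr at 37C, then exposed to DMSO-dissolved compounds for 24 hr. Activation was read as luciferase luminescence.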
% is scaled to controls: 0 for no effect and ±100 for the full control effect.

Chain of Cytochrome P450 2D6 (Homo sapiens) (P10635 whole entry, looked up): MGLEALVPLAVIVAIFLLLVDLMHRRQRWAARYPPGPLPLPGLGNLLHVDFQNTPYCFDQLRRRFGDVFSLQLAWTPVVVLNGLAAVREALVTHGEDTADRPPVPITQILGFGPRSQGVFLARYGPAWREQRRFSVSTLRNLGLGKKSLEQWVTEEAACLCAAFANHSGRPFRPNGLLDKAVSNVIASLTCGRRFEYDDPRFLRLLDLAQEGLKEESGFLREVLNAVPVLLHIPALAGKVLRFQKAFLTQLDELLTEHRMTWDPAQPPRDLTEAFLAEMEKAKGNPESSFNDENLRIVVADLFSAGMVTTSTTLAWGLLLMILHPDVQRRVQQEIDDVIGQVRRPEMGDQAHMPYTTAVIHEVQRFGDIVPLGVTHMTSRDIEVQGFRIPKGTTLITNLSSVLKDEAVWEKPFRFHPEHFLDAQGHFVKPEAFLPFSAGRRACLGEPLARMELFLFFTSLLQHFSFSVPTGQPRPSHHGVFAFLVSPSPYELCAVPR
Chain of Thyrotropin receptor (Homo sapiens) (P16473 whole entry, looked up): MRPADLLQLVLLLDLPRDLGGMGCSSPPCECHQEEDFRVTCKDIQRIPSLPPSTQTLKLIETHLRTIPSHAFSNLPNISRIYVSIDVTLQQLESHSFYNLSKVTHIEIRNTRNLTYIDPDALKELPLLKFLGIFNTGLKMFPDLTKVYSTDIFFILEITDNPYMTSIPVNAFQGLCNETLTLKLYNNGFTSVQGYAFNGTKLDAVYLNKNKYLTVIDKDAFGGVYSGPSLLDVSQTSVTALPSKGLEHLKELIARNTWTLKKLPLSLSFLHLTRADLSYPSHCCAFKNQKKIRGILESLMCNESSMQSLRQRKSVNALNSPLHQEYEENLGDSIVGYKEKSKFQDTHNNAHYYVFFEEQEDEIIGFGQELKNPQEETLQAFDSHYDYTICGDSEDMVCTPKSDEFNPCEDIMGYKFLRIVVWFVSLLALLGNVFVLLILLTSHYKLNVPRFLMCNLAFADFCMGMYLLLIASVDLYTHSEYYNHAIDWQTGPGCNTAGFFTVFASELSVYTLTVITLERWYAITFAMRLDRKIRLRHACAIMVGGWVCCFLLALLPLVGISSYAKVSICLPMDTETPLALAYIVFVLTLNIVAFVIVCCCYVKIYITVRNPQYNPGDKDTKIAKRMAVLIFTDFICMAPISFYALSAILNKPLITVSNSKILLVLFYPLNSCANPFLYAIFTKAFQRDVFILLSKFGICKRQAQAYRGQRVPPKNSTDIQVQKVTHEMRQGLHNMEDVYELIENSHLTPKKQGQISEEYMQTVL
Chain of Progesterone receptor (Homo sapiens) (P06401 whole entry, looked up): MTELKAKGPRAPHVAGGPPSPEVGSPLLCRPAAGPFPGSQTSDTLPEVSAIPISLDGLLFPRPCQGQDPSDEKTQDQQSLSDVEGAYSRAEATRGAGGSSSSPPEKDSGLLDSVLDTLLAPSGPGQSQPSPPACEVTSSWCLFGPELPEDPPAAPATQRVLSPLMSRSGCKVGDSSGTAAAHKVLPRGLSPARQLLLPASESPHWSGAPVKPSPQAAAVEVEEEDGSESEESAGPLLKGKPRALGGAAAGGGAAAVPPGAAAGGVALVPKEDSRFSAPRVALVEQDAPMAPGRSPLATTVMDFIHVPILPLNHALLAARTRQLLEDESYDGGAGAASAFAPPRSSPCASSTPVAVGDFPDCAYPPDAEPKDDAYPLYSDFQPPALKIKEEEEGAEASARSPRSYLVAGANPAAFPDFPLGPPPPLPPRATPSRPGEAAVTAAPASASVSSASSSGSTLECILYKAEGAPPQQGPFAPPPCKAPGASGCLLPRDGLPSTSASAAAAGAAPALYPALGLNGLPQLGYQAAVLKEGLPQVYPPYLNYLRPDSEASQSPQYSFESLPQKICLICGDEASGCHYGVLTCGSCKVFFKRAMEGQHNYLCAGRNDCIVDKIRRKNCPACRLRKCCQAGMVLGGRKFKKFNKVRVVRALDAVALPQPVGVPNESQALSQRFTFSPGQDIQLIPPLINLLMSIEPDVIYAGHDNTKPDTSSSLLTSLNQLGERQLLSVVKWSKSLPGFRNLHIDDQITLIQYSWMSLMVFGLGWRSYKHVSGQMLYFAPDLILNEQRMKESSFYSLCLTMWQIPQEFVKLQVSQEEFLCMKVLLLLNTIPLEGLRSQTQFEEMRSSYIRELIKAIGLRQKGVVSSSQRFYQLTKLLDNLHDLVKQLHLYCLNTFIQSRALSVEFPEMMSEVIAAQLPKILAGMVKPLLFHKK
Chain of Thyrotropin-releasing hormone receptor (Homo sapiens) (P34981 whole entry, looked up): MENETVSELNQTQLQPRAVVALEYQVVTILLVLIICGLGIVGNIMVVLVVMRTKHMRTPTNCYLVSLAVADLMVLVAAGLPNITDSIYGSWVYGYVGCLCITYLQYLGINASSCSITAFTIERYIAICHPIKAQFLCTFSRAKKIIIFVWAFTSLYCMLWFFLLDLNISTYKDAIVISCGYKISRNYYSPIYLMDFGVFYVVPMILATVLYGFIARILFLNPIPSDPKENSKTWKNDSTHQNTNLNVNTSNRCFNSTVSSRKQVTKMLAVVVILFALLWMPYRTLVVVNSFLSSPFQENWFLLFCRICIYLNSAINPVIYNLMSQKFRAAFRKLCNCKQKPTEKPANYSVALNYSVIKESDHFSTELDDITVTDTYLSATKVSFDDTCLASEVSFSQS
Chain of Nuclear receptor subfamily 1 group I member 2 (Homo sapiens) (O75469 whole entry, looked up): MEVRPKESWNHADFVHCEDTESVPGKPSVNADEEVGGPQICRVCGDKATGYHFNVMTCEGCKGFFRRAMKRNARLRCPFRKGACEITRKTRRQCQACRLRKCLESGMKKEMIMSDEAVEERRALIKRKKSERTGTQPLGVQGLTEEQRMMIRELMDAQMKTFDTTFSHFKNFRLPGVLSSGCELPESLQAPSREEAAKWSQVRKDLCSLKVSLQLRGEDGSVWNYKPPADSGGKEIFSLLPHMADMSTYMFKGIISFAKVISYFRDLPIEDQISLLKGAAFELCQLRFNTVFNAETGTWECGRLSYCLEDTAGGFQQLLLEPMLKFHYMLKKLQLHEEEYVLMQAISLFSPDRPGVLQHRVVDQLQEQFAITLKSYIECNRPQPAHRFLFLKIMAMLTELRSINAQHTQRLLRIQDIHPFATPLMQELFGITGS
Chain of Nuclear receptor subfamily 1 group I member 2 (Rattus norvegicus) (Q9R1A7 whole entry, looked up): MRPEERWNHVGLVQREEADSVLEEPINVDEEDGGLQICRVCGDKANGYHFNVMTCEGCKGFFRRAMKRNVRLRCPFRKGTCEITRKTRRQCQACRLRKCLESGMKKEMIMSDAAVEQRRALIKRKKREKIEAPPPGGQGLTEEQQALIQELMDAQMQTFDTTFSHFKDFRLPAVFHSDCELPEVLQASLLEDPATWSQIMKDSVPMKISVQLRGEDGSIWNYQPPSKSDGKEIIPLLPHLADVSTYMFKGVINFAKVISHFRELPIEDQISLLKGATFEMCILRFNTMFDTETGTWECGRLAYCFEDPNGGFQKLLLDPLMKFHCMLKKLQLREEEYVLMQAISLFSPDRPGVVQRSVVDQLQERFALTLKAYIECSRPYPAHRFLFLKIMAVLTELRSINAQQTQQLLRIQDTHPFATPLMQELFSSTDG

O=C(O)COCC(=O)O
inactive: Potency [1] | Potency [2] | Potency [3] | Potency [4] | Potency [5] | outcome [6] | outcome [7] | outcome [8] | outcome [9] | outcome [10] | Potency [11] | Potency [12] | Potency [13] | Potency [14] | Potency [15] | Potency [16]

CCOc1ccccc1O
inactive: Potency [1] | Potency [2] | Potency [3] | Potency [4] | Potency [5] | Potency [17] | outcome [7] | outcome [8] | outcome [9] | outcome [10] | Potency [12] | Potency [13] | Potency [14] | Potency [15] | Potency [18] | Potency [16]

NC(=O)c1cc[n+](CC2=C(C(=O)[O-])N3C(=O)[C@@H](NC(=O)Cc4cccs4)[C@H]3SC2)cc1
inactive: Potency [1] | Potency [2] | Potency [3] | Potency [4] | Potency [5] | Potency [17] | outcome [7] | outcome [8] | Potency [11] | Potency [12] | Potency [13] | Potency [14] | Potency [18] | max activation [19] -2.94% | Potency [20] | Potency [16]

CCCCCCCCCCCCN1CCOCC1
inactive: Potency [1] | Potency [2] | Potency [3] | Potency [4] | Potency [5] | Potency [17] | outcome [7] | outcome [8] | outcome [9] | outcome [10] | Potency [11] | Potency [12] | Potency [13] | Potency [14] | Potency [15] | Potency [18] | Potency [16]

O=C(O)c1ccccc1[N+](=O)[O-]
inactive: Potency [1] | Potency [2] | Potency [3] | Potency [4] | Potency [5] | Potency [17] | outcome [7] | outcome [8] | outcome [9] | outcome [10] | Potency [12] | Potency [13] | Potency [14] | Potency [15] | Potency [18] | Potency [16]

CCCCCCCCCCCC(=O)OCC
inactive: Potency [1] | Potency [2] | Potency [3] | Potency [4] | Potency [5] | Potency [17] | outcome [6] | outcome [7] | outcome [8] | Potency [11] | Potency [12] | Potency [13] | Potency [14] | Potency [18] | Potency [16]

CCCCCC1CCC(=O)O1 (stereo not given)
inactive: Potency [1] | Potency [2] | Potency [3] | Potency [4] | Potency [5] | outcome [6] | outcome [7] | outcome [8] | outcome [9] | outcome [10] | Potency [11] | Potency [12] | Potency [13] | Potency [14] | Potency [15] | Potency [18] | Potency [16]

Cc1ccc(S(=O)(=O)NC(=O)NC2CCCC2)cc1
inactive: Potency [1] | Potency [2] | Potency [3] | Potency [4] | Potency [5] | outcome [6] | outcome [7] | outcome [8] | outcome [9] | outcome [10] | Potency [11] | Potency [12] | Potency [13] | Potency [14] | Potency [15] | max activation [19] -4.06% | Potency [20]
